VP16 counter: VP16 counterscreen qHTS for inhibitors of ROR gamma transcriptional activity; Drosophila S2 Gal4-VP16 UAS-luciferase, luminescence, 20 h; 3.5% of 310,000 active; Potency, µM (highest dose often 53.6 µM), for inactives: at the top dose activity, negative = inhibition, most hits filed as inhibitors; AID 2546, 2010;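 further: Gal4-VP16 expression switched on by copper sulfate through the metallothionein promoter; nearly all actives have a fitted effect of over 50% in size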
RORgamma inh: qHTS for inhibitors of ROR gamma transcriptional activity. Drosophila S2 Gal4-RORgamma UAS-luciferase reporter, 20 h. Potency, µM (highest dose often 53.6 µM), for the others: at the highest dose activity change, negative = inhibition, usual class: inhibitors. 5.4% of 310,000 active; further: nearly all actives have a fitted effect of over 60% in size
Target sequence (P51450 whole entry, looked up, the tested form may be a part): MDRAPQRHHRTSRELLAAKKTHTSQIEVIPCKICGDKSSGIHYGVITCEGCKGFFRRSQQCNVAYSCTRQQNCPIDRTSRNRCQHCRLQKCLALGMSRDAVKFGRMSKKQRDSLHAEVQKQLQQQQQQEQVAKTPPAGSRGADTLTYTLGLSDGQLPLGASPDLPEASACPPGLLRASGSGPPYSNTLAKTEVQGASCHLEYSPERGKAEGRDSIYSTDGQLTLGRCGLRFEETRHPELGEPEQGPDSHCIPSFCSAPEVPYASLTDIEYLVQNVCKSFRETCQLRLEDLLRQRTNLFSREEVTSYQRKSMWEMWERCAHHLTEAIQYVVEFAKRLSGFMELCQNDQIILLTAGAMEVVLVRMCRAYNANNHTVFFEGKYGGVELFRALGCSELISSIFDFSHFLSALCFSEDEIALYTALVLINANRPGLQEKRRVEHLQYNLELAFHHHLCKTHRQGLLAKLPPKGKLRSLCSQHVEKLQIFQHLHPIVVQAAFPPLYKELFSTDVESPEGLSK
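Compounds are pin-transferred onto Drosophila Schneider cells expressing a copper-inducible Gal4–ROR gamma transactivation domain fusion. After 1 hr, copper sulfate is added to 700 uM final; luciferase is read 20 hr later.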
KinaseGlo FLuc: Counterscreen for Luciferase (Kinase-Glo TM) Inhibition; AID 1379, 2008; Potency, µM (top dose mostly 38.3 µM), without a hit: at the highest dose activity change, negative = inhibition, most hits filed as inhibitors; Kinase-Glo luciferase, ATP luminescence, 8 min; 0.28% of 200,000 active; Luciferin 4-monooxygenase (Photuris pensylvanica), Q27757; further: nearly all actives have a fitted effect of over 60% in size
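Substrate mix (final 50 mM imidazole pH 7.2, 50 mM KCl, 7 mM MgCl2, 10 uM ATP, 0.01% Tween 20, 0.05% BSA) plus pin-tool compound, then Kinase-Glo detection mix; 8 min ambient, luminescence read.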
Starred values were filed as active, the others as inactive; ? = inconclusive; · = not tested or not shown; ! = a repeat was not active; [ ] = dose if it differs, or a comment. Compounds with a hit are over-represented: about 6.4% of the library has one in this group of screens. The call rests on the fitted dose curve; in most records, active means well fitted curve in the direction sought with a large enough effect; inconclusive means small, poorly fitted or top-dose-only effect, or another doubt; inactive means no such curve, though single readings can be large; an effect the other way counts as inactive or inconclusive. On the % scale 0 is the no-effect control and ±100 the full control effect; potency means the concentration at half of the fitted maximal effect.

SMILES	VP16 counter	RORgamma inh	KinaseGlo FLuc
CCOC(=O)c1c(C)oc2c1c(C(c1ccccc1)N1CCOCC1)c(O)c1ccccc12 (stereo unspecified)	10µM*	?	1%
Cc1ccc(-n2c(=S)[nH]c3sc4c(c3c2=O)CCC4)cc1	3.5µM*	1.1µM*	3%
Cc1cc(Cl)ccc1OCC(=O)NCC(=O)N/N=C/c1ccco1	7%	-18%	-1%
CC(C)Nc1ncnc2c1cnn2-c1ccccc1	14µM*	?	-3%
O=C(NCCc1ccccn1)c1ccc(NS(=O)(=O)c2ccc(F)cc2)cc1	-1%	22%	8%
O=C(/C=C/c1ccco1)NC(=S)Nc1ccccc1O	?	11µM*	-1%
CC1CN(C(=O)c2cc3c(=O)n4ccccc4nc3n2C)CC(C)O1 (stereo unspecified)	3%	-5%	·
CC1CCc2c(sc3ncnc(SCC(=O)Nc4ccc(C(=O)O)cc4)c23)C1 (stereo unspecified)	-1%	-15%	·
COC(=O)[C@@]1(Cc2ccc(OC)cc2)[C@H]2c3cc(C(=O)N(C)C)n(Cc4ccc(C)c(F)c4F)c3C[C@H]2CN1C(=O)c1ccccc1	-12%	25%	-6%
Cc1[nH]n(-c2ccccc2)c(=O)c1C=Nc1ccc(S(=O)(=O)N(C)C)cc1	-5%	7%	-7%
COc1ccc(CC(=O)Nc2nnc(C(C)(C)C)s2)cc1OC	-2%	?	-1%
O=C(COc1ccccc1)N/N=C/c1ccc([N+](=O)[O-])o1	16µM*	10µM*	1%
Cc1ccc(Nc2nnc(SCC(=O)Nc3ncc(S(=O)(=O)c4ccc([N+](=O)[O-])cc4)s3)s2)cc1	-71%	27%[10 µM]	-1%
O=C(CNC1CC1)Nc1cc(C(F)(F)F)ccc1Cl	0%	-2%	·
Cc1cc(SCC#N)n2nc(C)c(-c3ccc(Cl)cc3)c2n1	?	16µM*	-2%
CC1CCC(NC(=O)C(NC(=O)c2ccccc2)C(C)C)CC1 (stereo unspecified)	1%	27%	1%
CCOC(=O)c1c(NC(=O)CSc2nnc(CNc3ccc(Cl)cc3)o2)sc(C)c1C	5%	-12%	1%
COc1cc(-n2c(=O)c3ccccc3n(Cc3cc(=O)n4ccccc4n3)c2=O)cc(OC)c1OC	-17%	23%	0%
COc1ccc(C(=O)NC(=S)NCc2ccco2)cc1	11µM*	6.3µM*	·
Cc1cccc(C(=O)NNC(=O)c2ccccc2O)c1	?	13µM*	·
C1=C(CCNc2ncnc3c2[nH]c2ccccc23)CCCC1	0.71µM*	7.9µM*	1%
Cc1cc(C)n(CC(O)COc2ccccc2Br)n1 (stereo unspecified)	2%	31%	·
O=c1cc(O)sc2ccccc12	-2%	?	2%
CC(C)(C)OC(=O)N1CCC(c2c(C(=O)NCC3CCN(C4CCCC4)C3)cnn2-c2ccccc2Cl)CC1 (stereo unspecified)	-3%	-5%	·
O=C(O)c1ccc(/C=N/Nc2ncc(C(F)(F)F)cc2Cl)cc1	13%	10µM*	·
SMILES	VP16 counter	RORgamma inh	KinaseGlo FLuc
COc1ccccc1NS(=O)(=O)c1cc(C(=O)O)ccc1F	·	·	-1%
CC(C)c1ccc2oc3nc(N)c(C(=O)O)cc3c(=O)c2c1	4µM*!	7.9µM*	·
Cc1cccc(N2CCN(C(=O)Cn3sc4nc(C)cc(C)c4c3=O)CC2C)c1 (stereo unspecified)	13µM*	7.1µM*	-8%
CC(C)(C)c1ccc2c(c1)C(=O)c1ccccc1C2=O	-21%	43%	·
Cc1ccc(-n2nc3c(c2NC(=O)c2cccs2)CS(=O)(=O)C3)c(C)c1	4%	?	·
O=C1/C(=C/N(C(=O)c2ccco2)c2ccc(Cl)cc2)Sc2ccccc21	?	?	-16%
COc1ccc(C(=O)Oc2ccc(C(=S)N3CCOCC3)cc2)cc1	1%	22%	-1%
COc1ccc(-n2ccnc2SCC(=O)NCc2ccco2)c(OC)c1	-4%	-24%	0%
CN(C)c1ccc(Nc2cc(Cl)ncn2)cc1	-4%	30%	·
CC1=NN(c2ccc(C(=O)OC(C)C)cc2)C(=O)/C1=C\C=C\c1ccco1	?	14µM*	-14%
C[n+]1cccc(/C=C\c2ccc3cccc(O)c3n2)c1	·	·	-6%[7.66 µM]
Cc1cccc(-c2noc(CCCC(=O)Nc3cccnc3)n2)c1	?	-12%	-2%
CCC(C)n1c(SCc2ccc([N+](=O)[O-])cc2)nc2ccsc2c1=O (stereo unspecified)	1%	-17%	-6%
CC(C)(C)OC(=O)NCc1ccc(CNC(=O)c2[nH]cnc2C(=O)N[C@@H](Cc2ccccc2)C(=O)OC(C)(C)C)cc1	20µM*	11µM*	·
CS(=O)(=O)Nc1cc2c3c(c1)CCC(=O)N3CCC2	-7%	-8%	·
O=c1oc2ccccc2cc1-c1csc(Nc2nc3c(F)cccc3s2)n1	-6%	12%	-3%
CCOC(=O)c1cc(NC(=O)NC2CCCCC2)c(C)nc1C	16%	-19%	·
CCN1C(=O)/C(=C/c2ccc(C)s2)NC1=S	?	18µM*	-2%
Cc1cc(Br)ccc1NC(=O)CN1C(=S)NC(C)(C)CC1C (stereo unspecified)	-4%	16%	0%
N#C/C(=C(/O)c1ccc([N+](=O)[O-])o1)c1nc2ccccc2[nH]1	-9%	3%	·
O=[N+]([O-])c1cccc2c(N3CCCC3)ccnc12	?	-42%	0%
CC[C@H](C)[C@H](NC(=O)OCc1ccccc1)C(=O)Nc1ccc(NC(C)=O)cc1	-12%	2%	-1%
Fc1ccc(NC(=S)NCc2ccccn2)cc1	?	10µM*	-3%
C=CCc1ccc(OCCn2cccc2C=O)c(OC)c1	0.56µM*	0.63µM*	-5%
C=CCNC(=S)NNc1nc2c(c(=O)[nH]1)C1(CCCC1)Cc1ccccc1-2	3.2µM*	2.8µM*	3%
SMILES	VP16 counter	RORgamma inh	KinaseGlo FLuc
CC(C)CCN1CC(O)=C(c2nc3ccccc3[nH]2)C1=N	?	?	-3%
O=C(Nc1nnc(-c2ccc(Cl)cc2)o1)c1ccc(N2C(=O)CCC2=O)cc1	2.8µM*	1.1µM*	2%
CCOc1cc(C(=O)N2CCCN(C)CC2)cc(OCC)c1OCC	?	-16%	·
CCN(CC)C(=S)Nc1ccc(C(=O)OC)cc1	5%	2%	1%
CC(NS(=O)(=O)c1cccc(Cl)c1)C(=O)N(C)C1CCN(C)CC1 (stereo unspecified)	1%	-10%	-1%
CNC(=S)N/N=C(\C)c1ccccc1	16µM*	4µM*	·
CCOc1cccc2cc(C(C)=O)oc12	3%	27%	1%
CN[C@@H]1[C@H](O[C@@H]2O[C@H](C)[C@@](O)(CO)[C@H]2O[C@H]2[C@H](O)[C@H](O)[C@H](N=C(N)N)[C@@H](O)[C@@H]2N=C(N)N)O[C@@H](CO)[C@H](O)[C@H]1O	0%	-16%	1%[39.9 µM]
COc1ccccc1OCCNC(=O)Nc1cc(F)c(F)cc1Cl	-7%	40%	·
COc1cc(O)oc1C=Nc1ccc(Cl)cc1	-14%	9%	-10%
C=C(C)CSc1cc(C)c(C#N)c2nc3ccccc3n12	4µM*	?	11%
COc1ccc(NC(=O)c2ccc3c(=O)n(-c4ccc(OC)cc4OC)c(=S)[nH]c3c2)c(OC)c1	8.9µM*	2.8µM*	-4%

From PubChem
